Inconclusive results are not listed. Values without a mark were called inactive. The source made the active and inactive calls. Calls follow the shape of the dose curve; as a rule, active = well fitted curve in the direction sought with a large enough effect; inconclusive = small, poorly fitted or top-dose-only effect, or another doubt; inactive = no such curve, though single readings can be large; an effect the other way counts as inactive or inconclusive. Where a SMILES comes first, the peptide text is derived from it. [ ]: non-standard residue; d: D form. Hyp = O=C(O)[CH]1C[CH](O)CN1; Phe(ol) = N[CH](CO)Cc1ccccc1; Iva = CC[C](C)(N)C(=O)O; Aib = CC(C)(N)C(=O)O

For one assay, the system named is HEK293. The experiment in a line: Cytotoxic Profiling of Annotated Libraries Using Quantitative High-Throughput Screening (AID 1296008). Also: nearly all actives have a fitted effect of over 60% in size. Also: potency is read from the fitted curve at half-maximal effect. As to max response: % is scaled to controls: 0 for no effect and ±100 for the full control effect. Particulars: Five cell lines viability, CellTiter-Glo ATP luminescence, 48-72 h; max response: active compounds read low. The procedure, abridged:
(§1)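 Compounds were pin-transferred onto cells and incubated 48 or 72 hr at 37 degree Celsius, 95% humidity. CellTiter-Glo was added, plates sat 10 min at room temperature, then ATP-coupled luminescence was imaged as the viability read-out.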
(In general: Cellular ATP, detected with luciferase, serves as a proxy for viable cell number.)

Assay [1] relates to HaCat. The assay is described as above. Particulars: Five cell lines viability, CellTiter-Glo ATP luminescence, 48-72 h; max response: active compounds read low. In a few lines:
as §1

For assay [2], the system named is NIH3T3. The description is as above. The following applies: Five cell lines viability, CellTiter-Glo ATP luminescence, 48-72 h; max response: active compounds read low. In a few lines: as §1
Assay [3] has as its system HACAT. Description: qHTS assay to identify novel small-molecules to repurpose for Merkel cell carcinoma treatment (AID 1296009). Also: nearly all actives have a fitted effect of over 60% in size. The following applies: MCC and control cell lines, CellTiter-Glo viability, 72 h; at 44.8 µM (top of the series) unless noted. The procedure, abridged: (§2)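 Luminescence from CellTiter-Glo, read 10 min after addition at room temperature, reported viability following a 72 hr, 37 degree celsius treatment with NPC or MIPE compounds in titration; values normalized to plate controls.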
A general note: qHTS replaces the single test concentration by a dilution series.

Assay [4] concerns NIH3T3. The assay is described as above. Particulars: MCC and control cell lines, CellTiter-Glo viability, 72 h; series mostly up to 44.8 µM. In a few lines:
as §2

The next assay relates to Es-2. The experiment in a line: Primary qHTS to identify gynecologic anti-cancer compounds using libraries of approved drugs and bioactive compounds (AID 1345084). Also: nearly all actives have a fitted effect of over 55% in size. Also: potency is read from the fitted curve at half-maximal effect. As to activity change, negative = cytotoxicity: % is scaled to controls: 0 for no effect and ±100 for the full control effect. The following applies: Gynecologic cancer cell panel viability, ATPlite luminescence, 48 h; series mostly up to 57.5 µM. In a few lines: (§3)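 Five-point cytotoxicity, 48 h drug exposure at 37 C, 5% CO2, on cells seeded 16 h beforehand. ATP content read by ATPlite luminescence.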

A further assay relates to HeLa. The description is as above. Particulars: Gynecologic cancer cell panel viability, ATPlite luminescence, 48 h; series mostly up to 57.5 µM. The procedure, abridged: as §3
The test system of a further assay is JEG-3. The description is as above. The following applies: Gynecologic cancer cell panel viability, ATPlite luminescence, 48 h; series mostly up to 57.5 µM. The procedure, abridged:
as §3

Another assay deals with PA-1. The assay is described as above. The following applies: Gynecologic cancer cell panel viability, ATPlite luminescence, 48 h; series mostly up to 57.5 µM. In a few lines: as §3
A further assay relates to Hek293T. The description is as above. Particulars: Gynecologic cancer cell panel viability, ATPlite luminescence, 48 h, control line for the selectivity index; series mostly up to 57.5 µM. In a few lines:
as §3

Another assay has as its system OV90. Described as above. The following applies: Gynecologic cancer cell panel viability, ATPlite luminescence, 48 h; series mostly up to 57.5 µM. In a few lines: as §3
The subject of another assay is CAOV3. The assay is described as above. Particulars: Gynecologic cancer cell panel viability, ATPlite luminescence, 48 h; series mostly up to 57.5 µM. In a few lines: as §3
The test system of the next assay is CASKI. The assay is described as above. The following applies: Gynecologic cancer cell panel viability, ATPlite luminescence, 48 h; series mostly up to 57.5 µM. In a few lines:
as §3

In another assay the test system is C33A. The description is as above. The following applies: Gynecologic cancer cell panel viability, ATPlite luminescence, 48 h; series mostly up to 57.5 µM. In a few lines:
as §3

`CCn1c(-c2nonc2N)nc2c(C#CC(C)(C)O)ncc(OCC3CCCNC3)c21` (stereo not given): the Potency is 0.82 µM (active) with HEK293 and 28.2 µM (active) with PA-1. The outcome with HaCat [1], in the assay with NIH3T3 [2] and in the assay on HACAT [3] was inactive. Besides, the Potency entry in the assay with NIH3T3 [4], with Es-2, in the assay with HeLa and in the assay on JEG-3 was “inactive” in each case.

Consider `Cc1nc2ccc(-n3ncc(C(=O)c4cc5ccccc5[nH]4)c3N)cc2[nH]1`, for which the Potency in the assay on HEK293 was 5.8 µM (active); with NIH3T3 [2] it was 9.2 µM (active); in the assay with HeLa it was 28.2 µM (active); in the assay with Hek293T it was 14.1 µM (active); in the assay on OV90, 14.1 µM (active). In the assay on HaCat [1], the max response was -16.7%.

For `COc1cc(/C=C2\CCCN([C@@H](C)c3ccc(F)cc3)C2=O)ccc1-n1cnc(C)c1`, in the assay on HEK293, the Potency was 13 µM (active). The max response in the assay on HaCat [1] is 3.5%; in the assay with NIH3T3 [2], -4.02%. The Potency result with CAOV3, in the assay on CASKI, with HeLa, in the assay with JEG-3 and with OV90 was “inactive” throughout.

Turning to `CC(=O)NC(C(=O)O[C@H]1CCC(C)(C)[C@@H]2CC=C3C(=O)OCC3(O)[C@@]12C)C(C)C` (stereo not given in full), the max response in the assay with HEK293 is -20.5%; in the assay with HaCat [1], 3.16%. The result in the assay on NIH3T3 [2] was inactive. In addition, the Potency entry with NIH3T3 [4], in the assay on CAOV3, in the assay on CASKI, in the assay with Es-2, in the assay with HeLa and with Hek293T was “inactive” throughout. Besides, the Potency result in the assay on JEG-3 was “inactive”.

Turning to `CCc1cnc(N2CCC(c3nc(COc4ccc(-n5cnnn5)cc4)cs3)CC2)nc1`, the Potency with HEK293 was 13 µM (active). The compound was classed as inactive with HaCat [1] and with HACAT [3]. Besides, the max response in the assay on NIH3T3 [2] was -9.02%. Also, the Potency result in the assay with C33A, in the assay with CAOV3, in the assay with CASKI, in the assay on HeLa, in the assay on JEG-3 and in the assay on OV90 was “inactive” each time. Further, the Potency entry in the assay with PA-1 was “inactive”.

Take `Cc1cc(NC(=O)c2cccc(NC(=O)/C=C/CN(C)C)c2)ccc1Nc1nccc(-c2cccnc2)n1`: the figures for the Potency in the assay with HEK293, with HaCat [1] and in the assay on NIH3T3 [2] were 9.2 µM (active), 8.2 µM (active) and 18.4 µM (active), respectively. Besides, the Potency result in the assay on Es-2, in the assay with HeLa, in the assay with JEG-3 and with OV90 was “inactive” in each case.

In the case of `CC(=O)C1(C)CCC2C3C=C(C)C4=CC(=O)CCC4(C)C3CCC21C` (stereo not given), the Potency in the assay on HEK293 is 10.3 µM (active); with HeLa, 14.1 µM (active). Besides, the max response in the assay on HaCat [1] was -54.8%; with NIH3T3 [2], -16.2%. In addition, the Potency entry in the assay with C33A, with CAOV3, in the assay with CASKI, with Es-2, in the assay on JEG-3 and in the assay with OV90 was “inactive” throughout.

`O=C(Nc1ccccc1)N1CCC(Cc2cnc3ccccc3c2)CC1`: the max response is -99.9% in the assay with HEK293, -1.9% in the assay with HaCat [1] and 2.45% in the assay with NIH3T3 [2]. Also, the Potency entry in the assay with C33A, in the assay on CAOV3, in the assay with CASKI, with Es-2, in the assay on HeLa and with Hek293T was “inactive” in each case. Also, the Potency entry in the assay with JEG-3, in the assay with OV90 and with PA-1 was “inactive” each time.

Take `COc1cc2c(cc1NS(=O)(=O)c1ccc(Br)cc1C)n(C)c(=O)n2C`: the Potency was 1.46 µM (active) in the assay with HEK293 and 3.55 µM (active) with CAOV3. Also, the max response was 0.2% in the assay with HaCat [1] and 1.72% in the assay with NIH3T3 [2]. Further, the Potency entry in the assay with CASKI, with HeLa, in the assay on JEG-3 and in the assay on PA-1 was “inactive” throughout.

Take `c1cc(NCCc2c[nH]c3ccccc23)cc(Nc2ccncc2)c1`: the max response was -111% in the assay on HEK293 and -50.3% in the assay on NIH3T3 [2]. The compound was classed as inactive in the assay on HaCat [1] and in the assay on HACAT [3]. Besides, the Potency entry with C33A, in the assay with CAOV3, in the assay on CASKI, in the assay with Es-2, in the assay on HeLa and with Hek293T was “inactive” each time. The Potency result with JEG-3, with OV90 and with PA-1 was “inactive” each time.

For `CO[C@H]1C[C@@H]2CC[C@@H](C)[C@@](O)(O2)C(=O)C(=O)N2CCCC[C@H]2C(=O)O[C@H]([C@@H](C)C[C@@H]2CC[C@@H](O)[C@H](OC)C2)CC(=O)[C@H](C)/C=C(\C)[C@@H](O)[C@@H](OC)C(=O)[C@H](C)C[C@H](C)/C=C/C=C/C=C/1C`, in the assay on HEK293, the Potency is 0.0073 µM (active). Further, the max response is -8.22% in the assay with HaCat [1] and -0.671% in the assay with NIH3T3 [2]. Besides, the Potency entry in the assay with C33A, with CAOV3, in the assay on CASKI, in the assay on Es-2, in the assay with HeLa and with Hek293T was “inactive” in each case. Also, the Potency result with JEG-3 was “inactive”.

On to `CC(C)S(=O)(=O)NC[C@@H]1CC(c2ccc(N3CCCC3)c(F)c2)=NO1`, for which the Potency in the assay with HEK293 is 14.6 µM (active). Moreover, the values for the max response in the assay on HaCat [1] and with NIH3T3 [2] were -20.2% and -14.9%, respectively. Also, the Potency entry in the assay on CAOV3, with CASKI, in the assay on Es-2, with HeLa, in the assay on JEG-3 and with PA-1 was “inactive” each time.

For `O=C(Nc1ccc(C(O)(C(F)(F)F)C(F)(F)F)cc1)c1ccc(C(F)(F)F)cc1`, the Potency with HEK293 is 10.3 µM (active); with HaCat [1], 8.2 µM (active); with NIH3T3 [2], 20.6 µM (active). In the assay with JEG-3, the Potency entry was “inactive”.

On to `COC(=O)N1CC2(CC2)C[C@H](C(=O)NO)[C@H]1C(=O)N1CCN(c2ccccc2)CC1`, for which the Potency in the assay with HEK293 was 23.4 µM (active); in the assay on HaCat [1], 26.3 µM (active). In addition, the call with NIH3T3 [2] was inactive. In addition, the Potency entry in the assay on NIH3T3 [4] was “inactive”.

`Cc1cc2c(c(=O)o1)C=C1CC[C@H]([C@H](C)Cn3cnc(=N)c4[nH]cnc43)C[C@@H]1O2`: the Potency with HEK293 was 8.2 µM (active). The compound was classed as inactive in the assay on HaCat [1] and in the assay with HACAT [3]. In addition, the max response in the assay on NIH3T3 [2] is -1.79%. The Potency entry in the assay with CAOV3, with CASKI, in the assay on Es-2, with HeLa, with Hek293T and in the assay on JEG-3 was “inactive” throughout. Besides, the Potency result in the assay with OV90 and in the assay on PA-1 was “inactive” in each case.

For `CCC(C)(NC(=O)C(CCC(N)=O)NC(=O)C1CC(O)CN1C(=O)C(C)(C)NC(=O)C(C)(C)NC(=O)C(CC(C)C)NC(=O)CNC(=O)C(NC(=O)C(C)(C)NC(=O)C(C)(C)NC(=O)C(C)(C)NC(=O)C(Cc1ccccc1)NC(C)=O)C(C)C)C(=O)N1CC(O)CC1C(=O)NC(C)(C)C(=O)NC(CO)Cc1ccccc1` (stereo not given) (Ac-F[Aib][Aib][Aib]VGL[Aib][Aib][Hyp]Q[Iva][Hyp][Aib][Phe(ol)]; configuration not given here), the max response was -14.6% in the assay on HEK293 and 2.9% in the assay with NIH3T3 [2]. In addition, the compound was called inactive in the assay with HaCat [1]. The outcome with HACAT [3] was “inactive [at 9.27 µM]”. Further, the activity change, negative = cytotoxicity in the assay on C33A is -28.9% [at 6.55 µM]; with CAOV3, -2.26% [at 6.55 µM]; in the assay on CASKI it was -19.9% [at 6.55 µM]; with Es-2 it was -0.689% [at 6.55 µM]; in the assay with HeLa, -3.33% [at 6.55 µM]; in the assay with Hek293T, -7.78% [at 6.55 µM]. Besides, the activity change, negative = cytotoxicity is -14.6% [at 6.55 µM] with JEG-3 and -17.1% [at 6.55 µM] in the assay on OV90.

The values above are taken from PubChem BioAssay (NCATS).
